Source: PubChem
HT1080 IDH1KD tx = kills HT-1080 cells with IDH1 knockdown; actives 2% (n = 360,000); HT-1080 IDH1 knockdown viability, ATP luminescence, 48 h; Potency, µM (doses to about 46.1 µM), without a hit: at the highest dose activity, negative = toxicity, most hits filed as cytotoxic; AID 686971;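 note: potency is the fitted concentration of half-maximal effect; 0% = DMSO wells and -100% = cell-free medium wells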
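Using the IDH1-knockdown HT-1080 line run in the same batch and compound series as the NT line, viability after 48 h at 37 °C was determined by CellTiter-Glo luminescence and expressed as % activity.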
IL1B secr inh = inflammasome signaling inhibition, IL-1 beta readout. THP-1 LPS/ATP IL-1B secretion, AlphaLISA, 16 h; stronger effect = lower value. activity change, % at 57.5 µM. actives 4.7% (n = 360,000); in the data active = activity change below about -50%; inconclusive = mostly about -30% to -49%
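THP-1 cells pretreated 1 hr with compounds (up to 57.5 uM final), then stimulated with LPS (250 ng/mL final) plus ATP (1.25 mM final); secreted IL-1B measured by AlphaLISA after 16 hr, decreased signal indicating inhibition.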
DT40 TDP1 CPT = DT40-hTDP1 cell growth loss with CPT; actives 12% (n = 420,000); Potency, µM (highest dose often 46.2 µM), for the others: at the top dose activity change, negative = growth inhibition, hits mostly inhibitors; chicken DT40 Tdp1-/-;hTDP1 cells + 20 nM CPT, ATP luminescence, 48 h; note: potency is the fitted concentration of half-maximal effect; nearly all actives have a fitted effect of over 55% in size
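Cell growth measured by CellTiter-Glo luminescence after a minimum 48 h, 37 C compound exposure with 20 nM CPT in Tdp1-knockout DT40 cells stably expressing hTDP1, seeded 400/well; qHTS titration format.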
TDP1 cell noCPT = qHTS for Inhibitors of human tyrosyl-DNA phosphodiesterase 1 (TDP1): qHTS in cells in absence of CPT; DT40 Tdp1-/- hTDP1 cells, no CPT, ATP luminescence, 48 h; Potency, µM (titrated, usually from 46.2 µM), inactives show top-dose activity change, negative = growth inhibition, hits mostly inhibitors; actives 15% (n = 420,000); AID 686978, 2013; note: potency is the fitted concentration of half-maximal effect; nearly all actives have a fitted effect of over 55% in size
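Compound effects on proliferation are scored in DT40 Tdp1-/-;hTDP1 cells in the absence of CPT. ATP levels (CellTiter-Glo luminescence) are recorded after a ≥48 hr, 37 °C incubation.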
HT1080NT lethal = kills 2HG-producing HT-1080-NT fibrosarcoma cells; Potency, µM (titrated, usually from 46.1 µM), for the others: top-dose activity, negative = less viability, hits mostly cytotoxic; HT-1080-NT fibrosarcoma viability, CellTiter-Glo ATP luminescence, 48 h; actives 1.6% (n = 360,000); AID 686970;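 note: NT is the 2HG producing partner of a matched IDH1 knockdown line; potency is the fitted concentration of half-maximal effect; 0% = DMSO-treated cells and -100% = media-only wells without cells; nearly all actives have a fitted effect of over 55% in size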
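Luminescent CellTiter-Glo readout after 48 hours of compound exposure at 37 degrees C defined viability of HT-1080-NT cells. Activity was normalized to DMSO wells and cell-free media wells; concentration-response curves were fitted and assigned curve classes.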
Active calls of the source: *. An excerpt weighted towards active compounds, which were near 19% of everything screened. Unless noted, calls come from the whole dose curve; as a rule, active = well fitted curve in the direction sought with a large enough effect; inconclusive = small, poorly fitted or top-dose-only effect, or another doubt; inactive = no such curve, though single readings can be large; an effect the other way counts as inactive or inconclusive. Unless noted, % is set by controls: 0 for no effect and ±100 for the full control effect.

`COc1cc(C(=O)NCC(c2cccs2)N2CCOCC2)c([N+](=O)[O-])cc1OC` (stereo not given) gave HT1080 IDH1KD tx -2%, IL1B secr inh 1, DT40 TDP1 CPT 2%, TDP1 cell noCPT -21% and HT1080NT lethal 2%.
For COc1ccc2cc(-c3nc(Cl)c4c5c(sc4n3)CCCC5)c(=O)oc2c1 the results were DT40 TDP1 CPT -2% and TDP1 cell noCPT 1%.
O=c1c(-c2ccc(Cl)cc2)nc2cnc(N3CCNCC3)nc2n1-c1ccccc1 was read as DT40 TDP1 CPT 4.1µM* and TDP1 cell noCPT 4.6µM*.
Screening CCOC(=O)Cn1nc(NC(=O)c2ccc(C(=O)OC)cc2)cc1C returned HT1080 IDH1KD tx -26%, IL1B secr inh -96*, DT40 TDP1 CPT inconclusive, TDP1 cell noCPT inconclusive and HT1080NT lethal -18%.
Screening Cc1c(-c2ccccc2)[n+](=O)c(-c2ccc(Cl)cc2)c(C)n1[O-] returned HT1080 IDH1KD tx 0%, IL1B secr inh 18, DT40 TDP1 CPT 14%, TDP1 cell noCPT -19% and HT1080NT lethal 6%.
`COc1ccc2c(-c3ccccc3)cc(SCC(=O)NC(N)=O)nc2c1` gave HT1080 IDH1KD tx -1%, IL1B secr inh 17, DT40 TDP1 CPT -29%, TDP1 cell noCPT -10% and HT1080NT lethal -1%.
Screening Cc1ccccc1Cn1ccc(NC(=O)c2cnn3c(C(F)(F)F)cc(-c4ccco4)nc23)n1 returned HT1080 IDH1KD tx 3%, IL1B secr inh -14, DT40 TDP1 CPT inconclusive, TDP1 cell noCPT 15µM* and HT1080NT lethal -7%.
`N#Cc1nc(-c2ccccc2)cc(-c2ccccc2)n1` gave HT1080 IDH1KD tx 17%, DT40 TDP1 CPT inconclusive, TDP1 cell noCPT inconclusive and HT1080NT lethal 6%.
For Clc1ccc(C2Nc3cccc4cccc(c34)N2)c(Cl)c1 the results were HT1080 IDH1KD tx -1%, IL1B secr inh -29, DT40 TDP1 CPT inconclusive, TDP1 cell noCPT inconclusive and HT1080NT lethal -9%.
COc1cc(Cl)c(CN2CCC(CO)(CCOc3ccccc3)CC2)cc1OC was read as HT1080 IDH1KD tx -8%, IL1B secr inh inconclusive, DT40 TDP1 CPT inconclusive, TDP1 cell noCPT inconclusive and HT1080NT lethal -6%.
Screening Fc1ccc(CNCCC(Cc2ccccc2)c2ccco2)cc1 (stereo not given) returned HT1080 IDH1KD tx -27%, IL1B secr inh -80*, DT40 TDP1 CPT -27%, TDP1 cell noCPT inconclusive and HT1080NT lethal inconclusive.
Screening COc1ccccc1C(=O)NCCC(=O)NC1CCC(C)CC1 (stereo not given) returned HT1080 IDH1KD tx 9%, IL1B secr inh -15, DT40 TDP1 CPT 0%, TDP1 cell noCPT -15% and HT1080NT lethal 0%.
O=S(=O)(c1ccccc1)N(CC1CO1)c1ccccc1 (stereo not given) was read as HT1080 IDH1KD tx 10%, IL1B secr inh -23, DT40 TDP1 CPT -26%, TDP1 cell noCPT inconclusive and HT1080NT lethal -2%.
Screening CC(N)(C(=O)O)c1cccc(OCc2cccc(Cl)c2)c1 (stereo not given) returned HT1080 IDH1KD tx 11%, IL1B secr inh inconclusive, DT40 TDP1 CPT -7%, TDP1 cell noCPT 7% and HT1080NT lethal -1%.
For Cc1ccc(Cn2ccn(CC(=O)Nc3ccccc3C(F)(F)F)c(=O)c2=O)cc1 the results were DT40 TDP1 CPT 0% and TDP1 cell noCPT -2%.
Screening CC(C)C(NC(=O)c1ccc(C(C)(C)C)cc1)C(=O)NCC(c1ccccc1)N(C)C (stereo not given) returned HT1080 IDH1KD tx -4%, IL1B secr inh -18, DT40 TDP1 CPT inconclusive, TDP1 cell noCPT 21µM* and HT1080NT lethal 24%.
For O=S(=O)(Nc1ccc2c3c(cccc13)CC2)c1ccccc1 the results were HT1080 IDH1KD tx -4%, IL1B secr inh 6, DT40 TDP1 CPT inconclusive, TDP1 cell noCPT 13µM* and HT1080NT lethal -9%.
`COc1ccccc1N(CC(O)CN1CCOCC1)S(=O)(=O)c1ccccc1` (stereo not given) gave HT1080 IDH1KD tx 4%, IL1B secr inh 18, DT40 TDP1 CPT 5%, TDP1 cell noCPT 1% and HT1080NT lethal 6%.
CCOc1ccc(CCn2c3c(c(=O)[nH]c2=O)C(NC(=O)c2ccccc2)(C(F)(F)F)C(=O)N3)cc1OCC (stereo not given) was read as DT40 TDP1 CPT -6% and TDP1 cell noCPT 1%.
`COc1ccc2c(c1OC)C(=O)OC2CC(=O)c1ccc(N(C)C)cc1` (stereo not given) gave HT1080 IDH1KD tx 5%, IL1B secr inh 3, DT40 TDP1 CPT 0%, TDP1 cell noCPT -15% and HT1080NT lethal 7%.
Brc1ccc(-c2csc(NNC3=NCCCCC3)n2)cc1 was read as HT1080 IDH1KD tx -2%, IL1B secr inh -53*, DT40 TDP1 CPT inconclusive, TDP1 cell noCPT inconclusive and HT1080NT lethal -7%.
Screening O=C(CSc1nc(=O)n(CCCN2CCOCC2)c2c1CCCC2)Nc1ccc(F)cc1 returned HT1080 IDH1KD tx -8%, IL1B secr inh -3, DT40 TDP1 CPT -5%, TDP1 cell noCPT -8% and HT1080NT lethal -12%.
